Test results as given in the supplement of paper PMC10646978.
± gives the standard deviation.

Columns and labels:
Conditions in all cases: modulator concentration 10 µM
[1] = test system: RAW-Dual (murine macrophage reporter line); test: NF-kB reporter (SEAP) activity fold change vs agonist alone; higher = enhanced NF-kB activity
In short: (§1)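 RAW-Dual murine macrophage reporter cells were plated at 50 000 per well in 384-well plates, pin-transferred compound to 10 μM final, and pre-incubated for 1 hour at 37 °C before a PRR agonist was added and the cells incubated overnight. NF-κB activity was read from supernatant SEAP with QUANTI-Blue at 620 nm absorbance, and IRF activity from Lucia luciferase with QUANTI-Luc by luminescence. Each signal was expressed as fold change by dividing by the mean agonist-only control on the same plate. Two replicate plates were averaged, with errors obtained by propagation.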

[2] = test system: RAW-Dual (murine macrophage reporter line); test: IRF reporter (Lucia luciferase) activity fold change vs agonist alone; higher = enhanced IRF activity
In short: as §1

[3] = test system: RAW-Dual (murine macrophage reporter line); test: viability score (confluency relative to resting cells, overnight) (fraction); higher = more viable, active = viable (0.7 or more)
In short: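 Two confluency masks, generated with IncuCyte software over all imaged wells, were applied to IncuCyte images of RAW-Dual macrophages. The cells, in 384-well plates, had been exposed overnight to 10 μM final compound. The viability score is confluency as a fraction of resting cells, and a compound met the cutoff only with both masks above 70% of resting cells.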

[4] = agonist: CpG ODN 1826 0.5 ug/mL

Compound	NF-kB reporter [1, 4]	NF-kB reporter ([1]; agonist: LPS 0.1 ug/mL)	NF-kB reporter ([1]; agonist: MPLA […])	IRF reporter ([2]; agonist: 3'3'-cGAMP 10 ug/mL)	IRF reporter ([2]; agonist: LPS 0.1 ug/mL)	IRF reporter ([2]; agonist: MPLA […])	viability score [3]
Cc1cccc(-n2c(C)nc3ccccc3c2=O)n1	0.88 ± 0.052	0.827 ± 0.1	0.949 ± 0.039	1.02 ± 0.041	1.02 ± 0.054	0.935 ± 0.19	0.998 (active)
COCCN1C(=O)CN(C2CCN(CC(=O)N3CC(C)OC(C)C3)CC2)C1=O (stereo unspecified)	0.903 ± 0.056	0.889 ± 0.11	0.997 ± 0.073	0.95 ± 0.13	0.979 ± 0.13	1.03 ± 0.29	0.977 (active)
CCC1(c2ccc(N)cc2)CCC(=O)NC1=O (stereo unspecified)	1.22 ± 0.091	1.04 ± 0.052	1.06 ± 0.089	1.12 ± 0.26	0.913 ± 0.077	0.939 ± 0.083	0.996 (active)
Cc1cc(C(=O)N2C3CCC2c2cncnc2C3)c(C)o1 (stereo unspecified)	1.03 ± 0.087	1.06 ± 0.092	1 ± 0.036	0.974 ± 0.066	0.94 ± 0.06	0.832 ± 0.13	0.999 (active)
Nc1nc(N)nc(NC2CC2)n1	1.47 ± 0.063	1.15 ± 0.1	1.67 ± 0.39	0.614 ± 0.064	0.992 ± 0.24	0.892 ± 0.33	0.987 (active)
O=Cc1cn(Cc2cccc3ccccc23)c2ccccc12	0.959 ± 0.16	1.01 ± 0.11	1.16 ± 0.12	1.09 ± 0.03	1.25 ± 0.28	1.23 ± 0.25	0.989 (active)
O=C1NC(=O)C(C(CC(=O)c2ccccc2)c2ccccc2)C(=O)N1 (stereo unspecified)	1.04 ± 0.093	0.984 ± 0.076	0.93 ± 0.035	0.942 ± 0.12	1.02 ± 0.045	0.931 ± 0.14	1 (active)
Cc1cc(OC(=O)C2CCCCC2)c2c3c(c(=O)oc2c1)CCC3	0.947 ± 0.094	1.01 ± 0.063	0.968 ± 0.058	0.948 ± 0.042	1.29 ± 0.13	1.13 ± 0.07	1.01 (active)
O=C(O)COc1cc(Cl)c(Cl)cc1Cl	0.993 ± 0.076	0.836 ± 0.11	0.995 ± 0.093	1.02 ± 0.039	1.37 ± 0.18	1.46 ± 0.26	1.04 (active)
COc1ccc(CCNCc2ccc3ccccc3c2)cc1	0.853 ± 0.068	0.755 ± 0.051	1.65 ± 0.11	0.88 ± 0.06	0.98 ± 0.13	2.58 ± 0.29	0.123 (inactive)
CN1C(=O)COc2c(C(=O)NC3CN4CCC3CC4)cc(Cl)cc21.Cl (stereo unspecified)	0.661 ± 0.054	0.831 ± 0.09	1.08 ± 0.089	0.997 ± 0.046	1.42 ± 0.26	1.71 ± 0.51	0.94 (active)
COc1ccc(C(CN(C)C)C2(O)CCCCC2)cc1 (stereo unspecified) [Prestw-1170]	0.741 ± 0.12	1.17 ± 0.14	0.956 ± 0.074	0.916 ± 0.031	1.11 ± 0.22	1.37 ± 0.23	0.981 (active)
C1CCc2nnnn2CC1 [Prestw-162]	1.27 ± 0.3	0.966 ± 0.18	1.03 ± 0.1	0.941 ± 0.039	1.11 ± 0.17	1.03 ± 0.23	1.01 (active)
